Bioassay records: PubChem BioAssay, National Center for Advancing Translational Sciences (NCATS)
Shiga toxin inh: Shiga toxin inhibition. inhibition, % at 38.7 µM. Vero cells, Shiga toxin protein synthesis inhibition reporter. 290,000 compounds, 9.2% hits; in the data active means inhibition mostly above about 28%, no sharp cut-off; inactive means mostly below about 43%; further: 0% is about no effect
SARS PLpro yeast: inhibitors of SARS-CoV papain-like protease in yeast; S. cerevisiae expressing SARS-CoV PLpro, growth rescue; Potency, µM (titrated, usually from 32.9 µM), for the others: top-dose activity, positive = growth rescue, actives largely listed as activators; 330,000 compounds, 0.19% hits; AID 485353; further: potency means the concentration at half of the fitted maximal effect; 0% is about no effect; nearly all actives have a fitted effect of over 55% in size
Cycloheximide cs: counter-screen hit for Shiga toxin inhibitors, cycloheximide. 300,000 compounds, 12% hits. cell reporter, cycloheximide protein synthesis inhibition counterscreen. AID 2314. max response, %; in the data active means max response mostly above about 13%, no sharp cut-off; inactive means mostly below about 14%; further: read at 38.3 µM for the half of the compounds with a filed dose; 0% is about no effect
NS1 inh: influenza NS1 inhibition; Potency, µM (top dose mostly 46.1 µM), for inactives: at the highest dose activity, positive = more growth; 270,000 compounds, 0.4% hits; AID 2326; further: potency means the concentration at half of the fitted maximal effect; actives are rising curves; nearly all actives have a fitted effect of over 50% in size
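Recovery from NS1-induced slow growth read by OD600 in budding yeast switched to galactose assay medium (pH 6.0, -URA) at 1:100 dilution. Compound 23 nl per well; the matching strain lacking NS1 serves as control.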
Numbers without * were called inactive. An excerpt weighted towards active compounds, which were near 12% of everything screened. Unless noted, the call rests on the fitted dose curve.

For CCOc1ccccc1-n1c(SC(C)C(=O)NCC2CCCO2)nc2ccccc2c1=O (centres undefined) the results were SARS PLpro yeast -2%.
Screening COc1ccccc1NC(=O)c1ccc2ccccc2c1 returned Shiga toxin inh 68* and Cycloheximide cs 54*.
For O=C(CN1CCCCCC1)N/N=C/c1cccc(Cl)c1Cl the results were Shiga toxin inh 105*, SARS PLpro yeast -16%, Cycloheximide cs 24* and NS1 inh 12%.
Screening Cn1c2ccccc2c(=O)c2cc(C#Cc3ccc(N)cc3)ccc21 returned Shiga toxin inh 39*, SARS PLpro yeast -17%, Cycloheximide cs 41* and NS1 inh 20%.
O=C(CSCc1ccccc1)Nc1ccc2c(c1)OCO2 was read as Shiga toxin inh 115*, SARS PLpro yeast 4%, Cycloheximide cs 39* and NS1 inh -6%.
CCN(CC)c1ccc(C(=O)NNC(=O)CNC(=O)c2cccs2)cc1 was read as SARS PLpro yeast 1%.
`COc1cccc(CN2CCNC(=O)C2CC(=O)N(C)Cc2nc(C)cs2)c1OC` (centres undefined) gave Shiga toxin inh -1, SARS PLpro yeast -10%, Cycloheximide cs -2 and NS1 inh 16%.
Screening CNC(=O)C(=O)Nc1cc2c3c(c1)C(C)C(=O)N3CCC2 (centres undefined) returned Shiga toxin inh -5, SARS PLpro yeast 2%, Cycloheximide cs -10 and NS1 inh 2%.
For N#C/C(=C\c1ccc([N+](=O)[O-])o1)C(=O)Nc1ccc(F)cc1 the results were Shiga toxin inh 35, SARS PLpro yeast -5%, Cycloheximide cs 13 and NS1 inh -65%.
`Cc1cccc(OCc2nnc(SCc3nc4ccccc4c(=O)[nH]3)o2)c1` gave Shiga toxin inh -7, SARS PLpro yeast 4%, Cycloheximide cs -1 and NS1 inh 1%.
CN(C(=O)COC(=O)c1cc2ccccc2cc1O)C1CCCCC1 was read as SARS PLpro yeast 5%.
For CCc1nc(CN(C)C(=O)C2CCC(=O)N(CCc3cccc(F)c3)C2)no1 (centres undefined) the results were Shiga toxin inh 33, SARS PLpro yeast 1%, Cycloheximide cs 22* and NS1 inh 10%.
O=c1c2ccccc2nc(-c2cccc(Cl)c2)n1O was read as Shiga toxin inh -12, SARS PLpro yeast -25%, Cycloheximide cs -2 and NS1 inh -93%.
For O=C(NCc1ccc2c(c1)OCO2)c1cc2ccccc2o1 the results were Shiga toxin inh -11, SARS PLpro yeast -1%, Cycloheximide cs 8 and NS1 inh -7%.
COc1ccc2sc(N(CCN(C)C)C(=O)c3ccc4ccccc4c3)nc2c1 was read as Shiga toxin inh 21, SARS PLpro yeast 5%, Cycloheximide cs 21* and NS1 inh -15%.
`CCCOc1ncnc2c1[nH]c1ccccc12` gave Shiga toxin inh 60, SARS PLpro yeast -19%, Cycloheximide cs 42* and NS1 inh -94%.
`O=C(OCc1cccc2ccccc12)c1ccc2c(=O)[nH]c(CN3CCOCC3)nc2c1` gave Shiga toxin inh 16, SARS PLpro yeast 2%, Cycloheximide cs -3 and NS1 inh -14%.
For CCn1ccnc1CN(C)C(=O)c1cc(COc2ccccc2SC)on1 the results were Shiga toxin inh 96*, SARS PLpro yeast 1%, Cycloheximide cs 53* and NS1 inh 0%.
For Cc1ccc(Nc2nc3ccccc3[nH]2)nc1 the results were Shiga toxin inh 53*, SARS PLpro yeast 19%, Cycloheximide cs 26* and NS1 inh -13%.
Cc1cccc(NC(=O)C2CCCN(c3ncnc4c3nc3n4CCCCC3)C2)n1 (centres undefined) was read as Shiga toxin inh -7, SARS PLpro yeast 3%, Cycloheximide cs -4 and NS1 inh -40%.
c1cc(-c2noc(CCC3CCCC3)n2)ccn1 was read as Shiga toxin inh 15, SARS PLpro yeast -3%, Cycloheximide cs 17* and NS1 inh -44%.
Cc1nc2cc(NCc3ccccc3O)ccc2n1Cc1ccccc1 was read as Shiga toxin inh 92*, SARS PLpro yeast -1%, Cycloheximide cs 69* and NS1 inh -4%.
Screening Cc1cccc(-c2nnn(Cc3nnc(NC(=O)c4ccccc4)s3)n2)c1 returned Shiga toxin inh -3, SARS PLpro yeast 2%, Cycloheximide cs -2 and NS1 inh -1%.
For CC1=C(C(=O)NCc2ccccn2)C2(CCC(C)CC2)OC1=O (centres undefined) the results were Shiga toxin inh -2, SARS PLpro yeast 1%, Cycloheximide cs -3 and NS1 inh -6%.
For S=C(Nc1ccc(Cl)cc1)c1nc2ccccc2s1 the results were Shiga toxin inh 35, SARS PLpro yeast -5%, Cycloheximide cs 34* and NS1 inh 6%.
CC(=O)c1c(C)[nH]c(C(=O)/C(C#N)=C/c2cccc(C)c2)c1C was read as Shiga toxin inh -5, SARS PLpro yeast 2%, Cycloheximide cs -7 and NS1 inh 21%.
